From ChEMBL document CHEMBL3988442, “University of Dundee, Small-Polar-MMV Screening Library” (2021)
The whole screen tested about 48,000 compounds, of which about 13,000 (27%) showed an effect of 50% or more. Some of the results follow.

test system: Wolbachia pipientis; experiment: Anti-Wolbachia Cell-Based Screen; type: functional; set-up: scale not given: in the data most compounds retested in dose-response had high values; conditions: 5 µM

Row | SMILES | Percent Effect
1 | CC(C1CCN(Cc2cnn(C)c2C2CC2)CC1)N(C)C (stereo not given) | -2.941%
2 | CNS(=O)(=O)c1ccc(CN2CCC(c3ccncc3)CC2)cc1 | -2.48%
3 | CCN(CC(C)C#N)C(=O)CSc1ccc(C(F)(F)F)cn1 (stereo not given) | -16%
4 | Cc1ccccc1N1CCCN(c2ccncn2)CC1 | -18.24%
5 | CCOC(=O)N1CCN(c2nc(N)c3ccccc3n2)CC1.Cl | 10.93%
6 | COC(=O)c1cccc(C(=O)N2CCN(c3ccc(Cl)cc3)CC2)n1 | 100.8%
7 | Cc1csc(CN2CCn3c(COc4cccnc4)cnc3C2C)n1.O=C(O)C(F)(F)F.O=C(O)C(F)(F)F (stereo not given) | 106.1%
8 | c1cc(CNCC2CNc3ccnn3C2)cc(OC2CCCC2)n1 (stereo not given) | 105.3%
9 | COCC(=O)N1CC[C@]2(O)CCN(Cc3cccnc3OC)C[C@@H]2C1 | 17.33%
10 | Cc1nc(CCNC(Cc2ccncc2)C(F)(F)F)cs1 (stereo not given) | -2.78%
11 | Cc1ccc(-c2ncc(C(=O)NCCNC(=O)C(C)C)s2)c(C)c1 | -1.458%
12 | Cc1nc(S(=O)(=O)N2CCc3[nH]nc(CCC(C)C)c3C2)cn1C | 14.04%
13 | CN(C)S(=O)(=O)N1CCC(c2c(C(N)=O)sc3ccccc23)C1 (stereo not given) | 94.67%
14 | CN1CCN(C(C)(C)CNC(=O)C2CCCN2S(C)(=O)=O)CC1 (stereo not given) | 10.51%
15 | CN(C)CCN1C(=O)CC[C@@H]2[C@H]1CCN2C(=O)c1ccc(C#N)cc1.O=C(O)C(F)(F)F | -26.6%
16 | Cc1ccc(C2CCCN2CC(=O)N(CCC#N)c2ccccc2)cc1 (stereo not given) | 5.667%
17 | CN(C[C@@H]1CCC[C@@H]2CN(c3ncccn3)C[C@@H]21)C1CC1.O=C(O)C(F)(F)F | 9.93%
18 | O=C(c1ccc2[nH]nnc2c1)N1CCC(Nc2cccnn2)CC1 | 101.2%
19 | O=C(c1ccc(=O)[nH]c1)N1C[C@@H]2CC[C@H](C1)N(Cc1ccccc1)C2 | 87.59%
20 | O=C(NCc1cn2c(n1)CN(Cc1ccccn1)CC2)C1CCC1.O=C(O)C(F)(F)F.O=C(O)C(F)(F)F | -6.874%
21 | CCN1CCO[C@@H]2CN(C(=O)c3ccc4[nH]ccc4c3)CC[C@@H]2C1.O=C(O)C(F)(F)F | -16%
22 | Cc1nnsc1CNC(=O)Nc1cccc(N2CCN(C)C2=O)c1 | -31.37%
23 | O=C(NC1(C(=O)NC2CCCC2)CCCC1)c1ccc2[nH]ncc2c1 | 2.222%
24 | CNC(=O)c1cccc(CCNC2CCSc3ccccc32)c1 (stereo not given) | -5.556%
25 | CC(C)n1ccnc1CN1C(=O)OC[C@@H]1c1ccccc1 | 11.77%

Row | SMILES | Percent Effect
26 | CC(CCc1ccccc1F)C(=O)NS(=O)(=O)CC1CC1 (stereo not given) | -8.345%
27 | COc1cc2cc(C)c(SCCN3CCCCC3)nc2cc1OC.Cl | 107.6%
28 | CN(Cc1nc(N)c2ccccc2n1)C1CCCN(c2cccnn2)C1 (stereo not given) | 10.49%
29 | N#Cc1ccc(CNC(=O)NCCC(=O)NC2CCCC2)c(F)c1 | 1.823%
30 | CCC1=NC2(CCC(C(=O)Nc3ccc(F)cc3)CC2)C(=O)N1C (stereo not given) | 104.8%
31 | CS(=O)(=O)NC1CCN(C(=O)NCCNc2ccccn2)CC1 | 2.154%
32 | CCC(=O)N1CCC2(C=C(C(=O)N3CCCC3)c3ccccc32)CC1 | 109%
33 | O=C(NCc1cccc(F)c1)NC1CCCN(c2ncccn2)C1 (stereo not given) | 12.98%
34 | N#CCCN(CCC#N)C(=O)c1cccc(N2CCNC2=O)c1 | -11.85%
35 | Cc1c(C)n(CC(O)CN2CCC(C)CC2)c2c(Cl)cccc12 (stereo not given) | -13.14%
36 | Cc1nccn1CCC1CCN(C2CCC3(CCNCC3)CC2)CC1 | 84.73%
37 | CC(=O)N1CCCc2sc(C(=O)Nc3ccc(C)nc3)nc21 | -6.006%
38 | Cc1noc(C2CCC3(CCN(C(=O)c4cnn(C)c4)CC3)O2)n1 (stereo not given) | 95.88%
39 | CNC(=O)c1cccc(CCNc2ccc(C#N)cn2)c1 | -20.96%
40 | CN(C)Cc1cc(C2CCCCN2S(=O)(=O)c2cccc(Cl)c2)nn1C.Cl (stereo not given) | 167.4%
41 | O=C(CSc1ccc2c(c1)OCCO2)NS(=O)(=O)c1cc(F)ccc1F | -16.91%
42 | Cc1cc(=O)c(C(=O)N2CCC(C(O)Cc3ccccc3)CC2)c(C)[nH]1 (stereo not given) | 97.46%
43 | Cc1cc(NCCCNS(C)(=O)=O)nc2ccccc12 | -15.92%
44 | COCCCC1(C(=O)O)CCCN(Cc2cc3c(cc2C)OCCO3)C1 (stereo not given) | -2.058%
45 | Cc1csc(C2CCCCN2C(=O)c2cc(C(C)C)[nH]n2)n1 (stereo not given) | 109.6%
46 | Cc1nn(C)c(N(C)C)c1CNCc1cccnc1-n1cncn1.Cl | 6.556%
47 | Cc1nn(C)c(C)c1C1CCCN1C(=O)c1ccc(NC2CC2)nc1 (stereo not given) | -8.845%
48 | COc1cccc(-c2nc(CNCCn3cccn3)cs2)c1 | -13.66%
49 | O=C(NCCNS(=O)(=O)c1ccc(C(F)(F)F)cc1)c1ccoc1 | 7.368%
50 | CNC(=O)c1nc2c(s1)CCN(C(=O)c1cccc(OC)c1)CC2 | -8.352%

Row | SMILES | Percent Effect
51 | O=C(NC[C@H]1OC[C@@H](NC2COC2)[C@@H]1O)c1ccccc1 | -18.77%
52 | CC(C)c1nnc(NC(=O)NCc2cccnc2NCCN(C)C)s1 | -11.78%
53 | CCN(CC)C(=O)[C@@H]1C[C@@H](NC(=O)c2ccoc2)CN1C | 5.596%
54 | CN(C)C(=O)NC1COC2(CCN(Cc3ccc(Cl)c(F)c3)CC2)C1.O=C(O)C(F)(F)F (stereo not given) | 5.668%
55 | C[C@]1(O)CN(CCO)CC[C@@H]1Oc1cccc(F)c1 | 120.3%
56 | Cc1ccc(S(=O)(=O)NC(C)(C)CN)c(F)c1.Cl | -7.288%
57 | O=C(c1cc(Cl)c2c(c1)OCO2)N1CCN(c2ccccn2)CC1 | -15.08%
58 | Cn1ccc(CN2CCC3(CC2)CC(Nc2cnccn2)CO3)n1.O=C(O)C(F)(F)F (stereo not given) | 4.568%
59 | O=C(c1ccc(Cl)c(Cl)c1)N1CCCC(n2cncn2)C1 (stereo not given) | 3.266%
60 | Cc1cnccc1N1CCCN(C(=O)CCCc2cn[nH]c2)CC1 | 11.82%
61 | Fc1cnc(N2CCOC3(CCN(Cc4ccsc4)CC3)C2)nc1.O=C(O)C(F)(F)F.O=C(O)C(F)(F)F | -10.48%
62 | CCn1ccnc1CN1CCN(Cc2ccc(C)o2)[C@@H]2CS(=O)(=O)C[C@@H]21 | 98.63%
63 | CC(=O)N1CCCc2cc(NC(=O)NCCc3cnn(C)c3)ccc21 | -10.98%
64 | CCn1nc(C)c(CN2CCC(c3ccc(C(=O)O)cc3)C2)c1C (stereo not given) | -3.844%
65 | c1ccc2c(c1)CC(N1CCCC(NCc3cccc4nonc34)C1)C2 (stereo not given) | -10.52%
66 | O=C(O)[C@@H]1CN(C(=O)c2ccc3[nH]nnc3c2)C[C@H]1c1ccccc1 | 101.1%
67 | CCc1cnc(N)nc1N(C)CCc1cnn(C)c1 | 112.4%
68 | CC1CCCCN1C1CN(C(=O)c2sccc2S(N)(=O)=O)C1 (stereo not given) | 5.602%
69 | Cc1cc(C)c(S(=O)(=O)Nc2ccccc2CC(F)(F)F)cc1C(=O)O | 3.88%
70 | O=C(COc1coc(CN2CCCCC2)cc1=O)Nc1ccccc1Cl | 12.81%
71 | CN(C)S(=O)(=O)N1C[C@@H](Oc2ccccn2)[C@H]2OCCC[C@H]21.O=C(O)C(F)(F)F | -0.1257%
72 | CN(C)C(=O)CN1CCC(c2cccc(Cc3ccc(F)cc3)n2)CC1 | 83.25%
73 | CCN1CCOC(CNCc2ccccn2)C1 (stereo not given) | 1.335%
74 | Cc1nccn1-c1ccc(C(C)NCc2ncc[nH]2)cc1 (stereo not given) | -20.7%
75 | CC(C)(C)c1n[nH]cc1CNCC1CCN(CC(F)(F)F)C1.Cl (stereo not given) | -2.373%
